Bioassay records as filed in PubChem BioAssay.
In the library only some 2.4% were active in any assay of this set; here they are far more common.
MCL1-BIM inh = inhibitors of MCL1 binding to BIM-BH3, primary screen, biochemical, fluorescence polarization; GST-MCL1 / FITC-Bim-BH3 fluorescence polarization; AID 2057, 2009; 320,000 tested, 0.68% active; inhibition, % at 10.9 µM; Induced myeloid leukemia cell differentiation protein Mcl-1 (Homo sapiens), Q07820;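 active = inhibition above the mean inhibition of all tested compounds plus 3 SD, set per campaign, cut at about 40% in these data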;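 also: 0% = DMSO wells and 100% = unlabeled Bim-BH3 peptide control; higher means more loss of mP so more displacement of Bim peptide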
Target sequence (Q07820 whole entry, looked up): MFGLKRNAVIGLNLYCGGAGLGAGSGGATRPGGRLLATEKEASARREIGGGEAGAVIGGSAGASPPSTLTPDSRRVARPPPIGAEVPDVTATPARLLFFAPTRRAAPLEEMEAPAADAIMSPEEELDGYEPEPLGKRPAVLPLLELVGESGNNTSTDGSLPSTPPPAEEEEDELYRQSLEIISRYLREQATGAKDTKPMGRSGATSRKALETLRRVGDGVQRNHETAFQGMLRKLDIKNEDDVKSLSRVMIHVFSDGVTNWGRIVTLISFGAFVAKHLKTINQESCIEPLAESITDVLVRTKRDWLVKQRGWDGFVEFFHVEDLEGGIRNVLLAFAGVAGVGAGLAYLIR
Mcl1 Noxa PPI = Mcl-1/Noxa binding inhibitors, primary screen, biochemical, TR-FRET, 1536-well. Induced myeloid leukemia cell differentiation protein Mcl-1 (Homo sapiens), Q07820. TR-FRET Mcl-1/Noxa peptide binding, 2 h. inhibition, % at 21.7 µM. 220,000 tested, 1.5% active. AID 1022, 2008;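 active = compounds that cut the protein-peptide binding signal by more than 50% relative to plate controls in a single-dose test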;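 also: His-tagged Mcl-1 with rhodamine Noxa BH3 peptide and terbium anti-His antibody; 0% = Mcl-1 plus Noxa peptide wells and 100% = peptide-only wells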
Mcl1 Bid PPI = Mcl-1/Bid binding inhibitors, primary screen, biochemical, TR-FRET, 1536-well; TR-FRET Mcl-1/Bid-Dy647 peptide binding; inhibition, % at 21.7 µM; 220,000 tested, 0.97% active;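 active = compounds that cut the binding signal by more than half at the single screening dose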;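 also: His-tagged Mcl-1 with europium anti-His antibody binding Bid BH3 peptide; 0% = Mcl-1 plus peptide wells and 100% = peptide-only wells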
TNF death inh = inhibitors of TNF-alpha triggered necroptosis, primary screen, cell-based, Jurkat FADD-/-, single concentration | Jurkat FADD-/- TNF necroptosis rescue, ATP luminescence, 24 h; 0 = TNF only, 100 = no-TNF cells | activation (protection from cell death), % at 10 µM | 220,000 tested, 0.068% active;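 active = activation, meaning protection from cell death, of at least 50% relative to plate controls; inactive = activation below 50%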;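 also: necroptosis triggered by 40 ng/mL TNF-alpha added together with compound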
zVAD death inh = inhibitors of zVAD-triggered necroptosis, primary screen, L929 cells | viability rescue, % at 10 µM | 220,000 tested, 0.38% active | L929 zVAD necroptosis rescue, ATP luminescence, 24 h; with zVAD 60 µM | AID 1377, 2008;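 active = activation, scaled between plate controls, above about 75%, limit read from the data; inactive = activation under that limit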;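 also: 0% = zVAD with DMSO and 100% = DMSO alone without zVAD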
Bim-Mcl-1 = inhibitors of Bim peptide binding to Mcl-1, primary screen, biochemical, bead-based flow cytometry, multiplex | AID 1009, 2008 | 190,000 tested, 0.1% active | Bim peptide-Mcl-1 binding | inhibition, % at 10 µM; in the data active = inhibition above about 40%;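 also: 0% = no compound tracer wells and 100% = peptide blocker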
Active calls of the source: *.

Cc1cc(C)nc(NS(=O)(=O)c2ccc(N=NN(C)C)cc2)n1 was read as MCL1-BIM inh -4.
Screening O=C1c2ccccc2C(=O)N1CC#CCN1CCN(C(c2ccccc2)c2ccccc2)CC1 returned MCL1-BIM inh 4, Mcl1 Noxa PPI 22, Mcl1 Bid PPI 62*, TNF death inh 0, zVAD death inh 1 and Bim-Mcl-1 -4.
COc1cc(/C=N/Nc2nc(C)nc3c2cnn3-c2ccccc2)ccc1O was read as Mcl1 Noxa PPI 74*, Mcl1 Bid PPI 27, TNF death inh -6, zVAD death inh 26 and Bim-Mcl-1 7.
`CCOc1ccc(CN2CCN(S(=O)(=O)c3ccc(NC(C)=O)cc3)CC2)cc1OC` gave MCL1-BIM inh 8, Mcl1 Noxa PPI 5, Mcl1 Bid PPI 52*, TNF death inh 1, zVAD death inh 0 and Bim-Mcl-1 -3.
Screening O=C1/C(=C\c2ccc(O)c(O)c2)C(c2ccccc2)=NN1c1ccccc1 returned Mcl1 Noxa PPI 71*, Mcl1 Bid PPI -34, TNF death inh -9, zVAD death inh -1 and Bim-Mcl-1 1.
For Cc1cc(C)cc(-c2nnc(SCC(=O)c3ccc4c(c3)OCCO4)o2)c1 the results were MCL1-BIM inh -3, Mcl1 Noxa PPI -11, Mcl1 Bid PPI -3, TNF death inh -2, zVAD death inh -1 and Bim-Mcl-1 -1.
`Cc1ccsc1C(=O)N1CCN(c2ncc(C(F)(F)F)cc2Cl)CC1` gave MCL1-BIM inh 5.
CCOc1ccc(N(CC(=O)NCc2ccco2)C(=O)CCC(=O)Nc2nccs2)cc1 was read as MCL1-BIM inh 0.
`O=C(NCCNC1CCC(c2ccccc2)CC1)c1cccs1` (stereo not drawn) gave MCL1-BIM inh -1, Mcl1 Noxa PPI 9, Mcl1 Bid PPI 12, TNF death inh 5, zVAD death inh 1 and Bim-Mcl-1 -2.
Screening CCOC(=O)C1=C2NC(=O)c3ccccc3N2C(=O)C1 returned MCL1-BIM inh 43*, Mcl1 Noxa PPI -1, Mcl1 Bid PPI -29, TNF death inh 0, zVAD death inh 3 and Bim-Mcl-1 -1.
For FC(F)(F)c1cccc(N2CCN(Cc3ccoc3)CC2)c1 the results were MCL1-BIM inh 7, Mcl1 Noxa PPI 12, Mcl1 Bid PPI 54*, TNF death inh 1, zVAD death inh 1 and Bim-Mcl-1 -1.
`CC(C)(C)C(=O)Nc1ccccc1N1CCN(c2ccc(F)cc2)CC1` gave MCL1-BIM inh -6.
For NS(=O)(=O)c1ccc(NC(=O)CSc2cn[nH]n2)cc1 the results were MCL1-BIM inh 3.
For CC1CCN(CCCCOc2ccccc2[N+](=O)[O-])CC1 the results were MCL1-BIM inh 6, Mcl1 Noxa PPI -1, Mcl1 Bid PPI 53*, TNF death inh -1, zVAD death inh 0 and Bim-Mcl-1 1.
`O=C1CC(c2ccccc2)NN1` (stereo not drawn) gave MCL1-BIM inh -5.
Screening COc1ccc(CCNS(=O)(=O)c2ccc3c(c2)CCN3C(=O)CCC(=O)O)cc1OC returned MCL1-BIM inh -11, Mcl1 Noxa PPI -3, Mcl1 Bid PPI -28, TNF death inh -2, zVAD death inh -1 and Bim-Mcl-1 0.
c1ccc2c(c1)Cc1ccccc1O2 was read as MCL1-BIM inh -3.
`COc1ccc2nc(N3C(=O)/C(=C/c4ccc(Cl)cc4)NC3=S)sc2c1` gave Mcl1 Noxa PPI 87*, Mcl1 Bid PPI 88*, TNF death inh 0, zVAD death inh 0 and Bim-Mcl-1 -2.
O=C(NCc1ccc(F)cc1)N1CCN(C(=O)c2ccccc2)CC1 was read as MCL1-BIM inh 7.
`COc1cccc(C2=CC(c3ccccc3)n3ncnc3N2)c1` (stereo not drawn) gave MCL1-BIM inh 41*, Mcl1 Noxa PPI 34, Mcl1 Bid PPI -1, TNF death inh -2, zVAD death inh 0 and Bim-Mcl-1 4.
For C=C(C)c1cccc(C(C)(C)NC(=O)Nc2ccc(C)cn2)c1 the results were MCL1-BIM inh -9, Mcl1 Noxa PPI 16, Mcl1 Bid PPI -10, TNF death inh -1, zVAD death inh 1 and Bim-Mcl-1 7.
For CC1=CC(=O)O[C@@H]1[C@@]1(C)C[C@H]2OC(=O)C[C@H]3[C@@H](C)C(=O)C(O)=C1[C@@]23CO the results were MCL1-BIM inh 0.
`O=C(OC1CCCCC1=O)c1ccc(F)c(S(=O)(=O)N2CCOCC2)c1` (stereo not drawn) gave MCL1-BIM inh -3.
Screening COc1ccc(-c2nn(-c3ccccc3)cc2/C=C(/C#N)C(N)=O)cc1[N+](=O)[O-] returned MCL1-BIM inh 9, Mcl1 Noxa PPI 28, Mcl1 Bid PPI 65*, TNF death inh 0, zVAD death inh 0 and Bim-Mcl-1 -1.
Screening CCOc1cc(C=O)ccc1OS(=O)(=O)c1ccc(NC(C)=O)cc1 returned MCL1-BIM inh -1, Mcl1 Noxa PPI 39, Mcl1 Bid PPI 52*, TNF death inh 1, zVAD death inh 0 and Bim-Mcl-1 -1.
For Cc1ccc(N2CCN(C(=O)c3nn(C)c4c3CS(=O)(=O)c3ccccc3-4)CC2)c(C)c1 the results were MCL1-BIM inh 3.
Screening CN(CCCC[C@H](CNCc1ccc(-c2ccccc2)cc1)N1C[C@H](c2ccccc2)N(CCc2ccc(Cl)c(Cl)c2)C(=O)C1=O)Cc1ccc(-c2ccccc2)cc1 returned Mcl1 Noxa PPI 21, Mcl1 Bid PPI 61*, TNF death inh -27 and zVAD death inh -4.
COc1ccc(/C=N/c2c(-c3ccco3)nc3ccccn23)cc1OC was read as MCL1-BIM inh 47*, Mcl1 Noxa PPI 35, Mcl1 Bid PPI -3, TNF death inh -12, zVAD death inh 0 and Bim-Mcl-1 0.
OC(CN1CCC(Cc2ccccc2)CC1)c1ccccc1 (stereo not drawn) was read as MCL1-BIM inh 9.
Screening C/C(N)=C(/C#N)C(=O)CSc1cc(Cl)ccc1Cl returned MCL1-BIM inh -1, Mcl1 Noxa PPI 10, Mcl1 Bid PPI -3, TNF death inh 1, zVAD death inh 0 and Bim-Mcl-1 -5.
